Results: PubChem BioAssay (NCI)
This is part of a sample that, as a whole, favours compounds with a hit. Of some 83,000 tested, about 20% had one in any assay.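 Values shown are percent growth following 48 h exposure of cells in 96-well plates to a single concentration of compound; below 10 was considered active.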 Values without a mark were called inactive. Active and inactive are the calls of the source.

How the values were obtained:
Assay in all cases: NCI-60 one-dose screen, 48 h (100 = growth as untreated, 0 = no growth, -100 = all killed)
Conditions in all cases: 10 µM unless noted
DU-145 prostate = system: DU-145 prostate
K-562 leukemia = system: K-562 leukemia
MALME-3M melanoma = system: MALME-3M melanoma
MDA-MB-231 breast = system: MDA-MB-231 breast
RXF 393 renal = system: RXF 393 renal
SF-268 CNS = system: SF-268 CNS
SF-539 CNS = system: SF-539 CNS
UACC-257 melanoma = system: UACC-257 melanoma
M14 melanoma = system: M14 melanoma
HCT-15 colon = system: HCT-15 colon
HT29 colon = system: HT29 colon
SNB-75 CNS = system: SNB-75 CNS
SNB-19 CNS = system: SNB-19 CNS
U251 CNS = system: U251 CNS
PC-3 prostate = system: PC-3 prostate
SK-MEL-5 melanoma = system: SK-MEL-5 melanoma
UACC-62 melanoma = system: UACC-62 melanoma
LOX IMVI melanoma = system: LOX IMVI melanoma
SK-MEL-28 melanoma = system: SK-MEL-28 melanoma

Row | Structure (SMILES) | growth (DU-145 prostate) | growth (K-562 leukemia) | growth (MALME-3M melanoma) | growth (MDA-MB-231 breast) | growth (RXF 393 renal) | growth (SF-268 CNS) | growth (SF-539 CNS) | growth (UACC-257 melanoma) | growth (M14 melanoma) | growth (HCT-15 colon) | growth (HT29 colon) | growth (SNB-75 CNS) | growth (SNB-19 CNS) | growth (U251 CNS) | growth (PC-3 prostate) | growth (SK-MEL-5 melanoma) | growth (UACC-62 melanoma) | growth (LOX IMVI melanoma) | growth (SK-MEL-28 melanoma)
1 | COc1ccc(NC(=O)C2c3ccccc3C(=O)N(CC(C)C)C2c2cccs2)cc1 (centres undefined) | 98.9% | 88.8% | 113% | 92.1% | 79.2% | 95.1% | 98.9% | 97.2% | 106% | 98.9% | 101% | 92.6% | 111% | 96% | 95.1% | 89.1% | 89.5% | 86.3% | 105%
2 | O=C1C(Cl)=C(N/N=c2/[nH][nH]/c(=N/NC3=C(Cl)C(=O)c4ccccc4C3=O)c3ccccc23)C(=O)c2ccccc21 | 108% | 9.7% (active) | 84.8% | 42.8% | 73.7% | 41.7% | 47.3% | 97.7% | 92.8% | 83.9% | 102% | 63.6% | 61.9% | 2.88% (active) | 55.5% | 62.6% | 25.7% | 69.8% | 104%
3 | Brc1cccc(-n2ncc3c(Nc4ccc(-c5nnc(-c6ccccc6)o5)cc4)ncnc32)c1 | 111% | 110% | 110% | 93.5% | 92.9% | 98.6% | 95.9% | 108% | 108% | 101% | 106% | 92.3% | 102% | 103% | 95.1% | 98.7% | 93.3% | 93.3% | 112%
4 | O=C(/C=C/c1ccccc1)n1c(-c2ccccc2)nc2ccccc21 | 113% | 103% | 112% | 117% | 102% | 110% | 95.3% | 92.4% | 104% | 98.2% | 110% | 85.6% | 94.7% | 96.2% | 95.6% | 97.4% | 103% | 100% | 108%
5 | C=CCn1c(C)nc2cc(Nc3nc(Nc4ccc5nc(C)n(CC=C)c5c4)nc4ccccc34)ccc21 | 115% | 102% | 94.5% | 90% | 124% | 113% | 98.6% | 102% | 109% | 107% | 103% | 90.8% | 100% | 94.4% | 95.8% | 99.7% | 95.8% | 93.3% | 106%
6 | C#CC[C@@H]1C[C@]2(C)[C@H]3CC=C4[C@H]5[C@@H](C)[C@H](C)CC[C@]5(C(=O)NCCCN5CCN(CCCN)CC5)CC[C@@]4(C)[C@]3(C)CC[C@H]2C(C)(C)[C@H]1OC(C)=O | 0.421% (active) | -23.3% (active) | -81% (active) | -70.4% (active) | -82.1% (active) | 85% | -94% (active) | -32.1% (active) | -69.2% (active) | -83.7% (active) | -72.8% (active) | -61.5% (active) | -46.1% (active) | -75.8% (active) | 15% | -7.08% (active) | -68.1% (active) | -83.2% (active) | -84.6% (active)
7 | COc1cc(C2Nc3ccccc3S2)cc(CN2CCOCC2)c1O (centres undefined) | 101% | 46.9% | 66.7% | 63.6% | 78.5% | 91.1% | 82.3% | 78.2% | 55.5% | 52.3% | 93.4% | 46% | 75.9% | 86.7% | 82.1% | 50.6% | 57.3% | 78.2% | 68.6%
8 | Brc1ccccc1Cn1c(-c2cncs2)nc2ccccc21 | 98.4% | 74.6% | 98% | 71.2% | 97.6% | 92.1% | 88.5% | 96% | 92.9% | 82.8% | 80.7% | 53% | 84.6% | 84.8% | 57.2% | 76.2% | 70.1% | 75.8% | 104%
9 | Cc1cc(N=Nc2ccc(-c3ccc(N=Nc4ccc(O)c(C(=O)O)c4)cc3)cc2)c(N)c(N=Nc2ccc(C(=O)O)cc2)c1N | 110% | 75.1% | 95.2% | 102% | 94.7% | 98.7% | 93.2% | 110% | 86.5% | 74.8% | 76.6% | 82.5% | 95.5% | 88.4% | 78.1% | 87% | 71.2% | 93.9% | 80.6%
10 | CC(COC(=O)c1ccccc1)N1CC2CCC(C1)O2 (centres undefined) | 107% | 97.3% | 104% | 107% | 106% | 106% | 100% | 92.7% | 99.3% | 99.7% | 107% | 93.7% | 102% | 98.7% | 91.6% | 101% | 100% | 98% | 104%
11 | CCC(=O)NC(O)C(Cl)(Cl)C(C)Cl (centres undefined) | 116% | 112% | 87% | 99.8% | 111% | 109% | 99.3% | 93.4% | 98.7% | 95.6% | 95.4% | 91.7% | 98.4% | 98.6% | 98.2% | 97.7% | 97.5% | 96.4% | 104%
12 | O=C(NC1CC1)c1ccc(-c2nc3ccc4[nH]ncc4c3c3c2CCCC3)cc1 | 38.2% | 24.4% | 53.8% | 45.7% | -9.49% (active) | 35.1% | 31.3% | 60.2% | 44.7% | 29% | 35.2% | -5.58% (active) | 65.3% | 34.5% | 43.1% | 55.2% | 28.8% | 38.7% | 47.4%
13 | O=C(Nc1cnc(C(F)(F)F)cn1)c1cc(Cl)ccc1O | 24.9% | 7.07% (active) | -18.5% (active) | -21.1% (active) | -1.32% (active) | 18.2% | 3.19% (active) | -20.6% (active) | -3.59% (active) | 10.9% | 22.6% | -20.4% (active) | 24.3% | 6.83% (active) | 5.49% (active) | -80.7% (active) | -5.58% (active) | 6.55% (active) | 3.09% (active)
14 | O=[N+]([O-])c1cccc(N=C(Nc2cccc([N+](=O)[O-])c2)c2ccccc2)c1 | 98.2% | 45% | 79.7% | 83.9% | 82% | 96.6% | 87.1% | 92.4% | 85.7% | 68.3% | 47.5% | 84.2% | 92.4% | 82.6% | 51.6% | 70.5% | 70% | 97% | 96.3%
15 | O=C(c1ccccc1)N(CCCCl)C(=O)N(CCCCl)C(=O)c1ccccc1 | 102% | 91.1% | 91.8% | 85.7% | 111% | 100% | 97.2% | 100% | 96.4% | 94.6% | 82.1% | 104% | 97.4% | 88.5% | 72.1% | 89.6% | 65.2% | 90% | 133%
16 | CCN(CC)Cc1cc(Nc2ccnc3cc(Cl)ccc23)cc(-c2ccc(Cl)cc2)c1O | 26.1% | 18.8% | 10% (active) | 48.7% | 46.4% | 8.65% (active) | -25.6% (active) | 10.5% | 10.2% | 25.2% | 22.7% | -35.9% (active) | 32.8% | 0.662% (active) | 25.2% | -49.6% (active) | 60.8% | 0.179% (active) | 46%
